Compound activity from PubChem BioAssay.
AMA1 RON2 block = disrupts binding of P. falciparum AMA1 to RON2 | Potency, µM (titrated, usually from 58.2 µM), without a hit: at the highest dose activity change, negative = inhibition, hits mostly inhibitors | 0.2% of 360,000 active | AlphaScreen AMA1-biotinylated RON2 peptide binding;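 also: 0% = vehicle wells and -100% = peptide control; nearly all actives have a fitted effect of over 45% in size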
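AMA1 (3D7) with his tag at 25 nM final met compounds first, then biotinylated RON2 peptide at 25 nM; detection used donor plus acceptor beads, 10 µg/mL apiece, read by AlphaScreen after 30 min at room temperature.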
Pf growth 48h = inhibits P. falciparum growth in the first generation, 48 h | P. falciparum luciferase growth in erythrocytes, 48 h | Potency, µM (top dose mostly 28.7 µM), for the others: at the highest dose activity change, negative = inhibition, hits mostly inhibitors | AID 504832 | 5.9% of 310,000 active; also: % is scaled to controls: 0 for no effect and ±100 for the full control effect
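Compounds are pin-transferred into medium, infected erythrocytes (2% hematocrit, 0.1% parasitemia final) are added, and plates sit one parasite generation at 37 C in 5% CO2. Detection reagent is then added and luminescence measured.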
Pf growth 96h = P. falciparum growth inhibition at 96 hour, primary screen for plastid delayed-death inhibitors; P. falciparum luciferase reporter growth, 96 h; Potency, µM (doses to about 28.7 µM), for inactives: top-dose activity change, negative = inhibition, most hits filed as inhibitors; 6.9% of 320,000 active; AID 504834; also: % is scaled to controls: 0 for no effect and ±100 for the full control effect
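Erythrocytes infected with luciferase-expressing P. falciparum were dispensed at 2% hematocrit and 0.05% parasitemia (final), then incubated with compounds 96 hours at 37 C in 5% CO2. Luminescence after detection reagent addition reported growth.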
SARS PLP yeast = inhibitors of SARS-CoV papain-like protease in yeast | 0.19% of 330,000 active | Potency, µM (top dose mostly 32.9 µM), without a hit: top-dose activity, positive = growth rescue, hits mostly activators | S. cerevisiae expressing SARS-CoV PLpro, growth rescue | AID 485353; calls by dose curve; also: 0% is about no effect; nearly all actives have a fitted effect of over 55% in size
Starred values were filed as active, the others as inactive; ? = inconclusive; . = no result given; [ ] = dose if it differs, or a comment. Rows were chosen to be rich in hits. Some 9.4% of all compounds tested hit in one or more screens of this group. Unless noted, calls follow the shape of the dose curve; as a rule, active = well fitted curve in the direction sought with a large enough effect; inconclusive = small, poorly fitted or top-dose-only effect, or another doubt; inactive = no such curve, though single readings can be large; an effect the other way counts as inactive or inconclusive. Potency is read from the fitted curve at half-maximal effect.

SMILES | AMA1 RON2 block | Pf growth 48h | Pf growth 96h | SARS PLP yeast
CN1CCC(OC(=O)COc2ccccc2)CC1 | -3% | 9% | 12µM* | 1%
CCCS(=O)(=O)c1nc(S(=O)(=O)c2ccc(C)cc2)c(N2CCC(C(N)=O)CC2)s1 | -6% | -7% | 10µM* | -1%
CO[C@@H]1[C@@H](OC2OC(C)C(OC3CC(C)(O)C(OC(=O)CC(C)C)C(C)O3)C(N(C)C)C2O)[C@@H](CC=O)C[C@@H](C)C(=O)/C=C\C2O[C@H]2C[C@@H](C)OC(=O)C[C@H]1OC(C)=O (stereo partly drawn) | . | 6.7µM* | 0.76µM* | .
O=c1c2cc(-c3ccccc3)sc2nc2n1N=C(c1ccccc1)CS2 | 15% | 146% | 87% | 0%
Cn1c(-c2ccccn2)[n+](C)c2ccccc21 | -3% | 24% | 25% | 1%
CCOC(=O)/C(C#N)=C\c1cn(C)c2ccccc12 | -13% | 0% | 35% | -1%
COc1ccccc1NC(=O)N1CCCC(c2nc3c(nnn3Cc3ccc(C)cc3)c(=O)[nH]2)C1 (stereo not drawn) | -2% | 9.3µM* | -6% | 15%
O=C(NCCC1CCCCN1S(=O)(=O)c1ccc(F)cc1)C(=O)NCCN1CCOCC1 (stereo not drawn) | 8% | 17% | ? | 2%
Cc1ccc(C(=O)NCCSc2ccc(Cl)cc2)cc1[N+](=O)[O-] | -3% | 13µM* | 4.1µM* | -14%
Cc1ccc(-c2nnc(Nc3ccc(O)cc3)c3ccccc23)cc1S(=O)(=O)NCCO | 0% | ? | -52% | 21%
COc1cccc(/C=N/NC(=O)c2c(C)nc3ccc(Cl)cn23)c1O | -12% | 9.3µM* | 2% | 6%
O=C(N/N=C/c1ccc(Cl)c([N+](=O)[O-])c1)c1cnccn1 | 14% | -2% | 5% | 21%
CCN(CC)c1cccc(OCC(=O)N2c3ccccc3CC2C)c1 (stereo not drawn) | -24% | 9.3µM* | ? | 7%[6.58 µM]
CCN(CC)S(=O)(=O)c1cccc(C(=O)NC(Cc2c[nH]c3ccccc23)c2nnc3n2CCC3)c1 (stereo not drawn) | 32% | 9.3µM* | 8.3µM* | 7%
CCOCC(=O)Nc1cc(C(F)(F)F)ccc1Oc1cccc(Br)c1 | 61% | ? | 0.47µM* | -12%
COc1ccc(CN2C(=O)C(C)N(C(=O)c3c(F)cccc3F)c3ccccc32)cc1 (stereo not drawn) | -1% | 1.9µM* | 2.1µM* | -5%
O=C(NCCCN1CCN(c2ccc(F)cc2)CC1)c1cccc(N2CCCC2=O)c1 | 35% | 12µM* | . | ?
CS(=O)(=O)N(CC(=O)N1CCCC1)c1ccc(F)cc1 | -4% | . | . | .
CCc1ccc(-n2c(=O)c3ccc(C(=O)NCCc4ccccc4)cc3n(CC(N)=O)c2=O)cc1 | 4% | ? | -12% | 0%
COc1cc2[nH]c(=S)n(Cc3ccccc3)c(=O)c2cc1OC | 90% | ? | -12% | 1%
CCCS(=O)(=O)c1nc(S(=O)(=O)c2ccc(C)cc2)c(N2CCCC2)s1 | -4% | 12µM* | . | 11%
CCOC(=O)C1CCCN(C(=O)COc2ccc(C(=O)c3ccccc3)cc2)C1 (stereo not drawn) | -7% | -17% | 27% | -4%
CCc1ccc2nc(N(CCCN(C)C)C(=O)c3ccc(S(=O)(=O)N4CCCC4)cc3)sc2c1 | -13% | ? | ? | -1%
COc1ccc(CNC(=O)CN(C(=O)c2csnn2)c2cccc(F)c2)cc1 | -7% | 17% | 23% | 10%
CCc1nc2ccccc2c(C(=O)OCC(=O)N(CCOC)c2c(N)n(Cc3ccccc3)c(=O)[nH]c2=O)c1C | 0% | 13µM* | ? | -7%
SMILES | AMA1 RON2 block | Pf growth 48h | Pf growth 96h | SARS PLP yeast
O=c1o[nH]c(-c2ccccc2)c1C=Nc1ccc(Cl)cc1 | -11% | 16% | ? | -5%
N#Cc1c2ccc([N+](=O)[O-])cc2[n+]([O-])n1-c1ccccc1 | . | 12µM* | 10µM* | -3%
CCOC(=O)CNS(=O)(=O)c1cc(-c2nnc(Nc3ccc4c(c3)OCO4)c3ccccc23)ccc1C | -23% | 2.3µM* | ? | -20%
Cc1onc(-c2ccccc2Cl)c1C(=O)NC1CCS(=O)(=O)C1 (stereo not drawn) | -1% | . | 12µM* | 6%
O=[N+]([O-])c1cccc(C2NCC(c3ccccc3Cl)c3c2[nH]c2ccccc32)c1 (stereo not drawn) | ? | -7% | 13µM* | -19%
O=C1[C@H](Cc2ccccc2)NCC=CC[C@@H](c2ccc(Cl)cc2)N1Cc1ccc(Cl)cc1 | 0% | . | . | .
Cc1ccc(-n2nnnc2SC(C)C(=O)Nc2ccc(Cl)cn2)cc1 (stereo not drawn) | -11% | ? | 9.3µM* | -9%
Oc1ccccc1-c1nc(NCc2ccco2)c2ccccc2n1 | 2% | -22% | ? | -5%
O=C(CC1SC(=Nc2cccc3ccccc23)N(Cc2ccccn2)C1=O)Nc1ccccc1Br (stereo not drawn) | -1% | 9.3µM* | 8.3µM* | -5%
O=[N+]([O-])c1cc(CN2CCN(c3ccccc3)CC2)c(O)c2ncccc12 | -90% | ? | -18% | 1%
O=C1[C@H](O)[C@@H](O)C(=O)N1Cc1ccccc1 | -1% | 7% | -5% | -1%
CCc1nc2ccc(C(=O)NC3CCN(Cc4ccccc4)CC3)cn2c1N(C)Cc1ccc(N(C)C)cc1 | 22µM* | . | . | .
CCCCCC(=O)Nc1nc(C)c(-c2csc(Nc3ccc(Cl)cc3)n2)s1 | 11% | 15µM* | ? | 1%
COC(=O)c1ccccc1NC(=O)N1CCN(c2ccc(F)cc2)CC1 | -17% | -9% | 4.1µM* | 0%
CC(C)CCn1c(=O)c2ccccc2n2c(CCC(=O)NC3CCN(Cc4ccccc4)CC3)nnc12 | 14% | ? | ? | -13%
O=C(Nc1ccc(S(=O)(=O)N2CCOCC2)cc1)C1COc2ccccc2O1 (stereo not drawn) | 2% | ? | -9% | 1%
Nc1ccc(C(=O)NCCCCCCNC(=O)c2ccc(N)cc2)cc1 | 5% | -1%[0.00184 µM] | ? | 2%
COCCCn1c(=NC(=O)c2ccncc2)c(C#N)cc2c(=O)n3cccc(C)c3nc21 | 15% | 2.9µM* | 3% | -1%
Cc1[nH]c(=O)[nH]c(=O)c1S(=O)(=O)N1CCC(C(=O)NC(C)c2ccccc2)CC1 (stereo not drawn) | 0% | -4% | 4.1µM* | -49%
C=CCNC(=O)/C(C#N)=C/c1c(N(Cc2ccccc2)Cc2ccccc2)nc2ccccn2c1=O | 0% | 5.2µM* | 9.3µM* | 0%
O=C1CCN(Cc2ccccc2)CCN1[C@H](CSc1ccccc1)Cc1ccccc1 | -3% | -17% | ? | -1%
O=C(O)c1ccc2nc(-c3ccccc3)sc2c1 | -8% | 21% | ? | -21%
COc1cc(/C=C/C(=O)OCC(=O)N(C)Cc2ccccc2)ccc1O | -6% | ? | ? | -4%
Cc1nn(-c2ccccc2)c(N2CCCCC2)c1/C=N/O | -2% | -16% | 6% | 0%
Nc1nonc1C(=O)NCCNS(=O)(=O)c1ccc(F)cc1 | -1% | 15% | 2.9µM* | -8%
